From PubChem
Cruzain noTriton: blocks cruzain activity in detergent-free assay; P25779; purified cruzain, Z-FR-AMC fluorescence, no detergent; Potency, µM, inactives show max response, negative = inhibition, usual class: inhibitors; hit rate 2.3% among 200,000; AID 1476;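 also: plate controls were enzyme without inhibitor for no effect and buffer without enzyme for full effect; nearly all actives have a fitted effect of over 40% in size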
Target sequence (P25779 123-467 limits assumed): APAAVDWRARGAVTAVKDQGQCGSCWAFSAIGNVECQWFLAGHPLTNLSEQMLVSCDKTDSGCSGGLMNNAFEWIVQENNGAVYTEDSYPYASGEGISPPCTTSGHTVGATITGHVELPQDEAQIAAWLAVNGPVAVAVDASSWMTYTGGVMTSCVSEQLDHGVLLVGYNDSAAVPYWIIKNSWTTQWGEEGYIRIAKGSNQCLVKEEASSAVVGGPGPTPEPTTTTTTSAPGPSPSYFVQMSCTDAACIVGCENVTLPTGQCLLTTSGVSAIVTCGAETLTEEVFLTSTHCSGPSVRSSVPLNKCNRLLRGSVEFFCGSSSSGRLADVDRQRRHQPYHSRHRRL
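Detergent-free condition (0.00005% Triton X-100) in acetate buffer pH 5.5 with DTT. 1.5 nM enzyme and compound were pre-mixed 15 min, then 2 uM Z-FR-AMC substrate added; reaction progress from fluorescence change between first and third reads (60 s).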
Cruzain Triton: cruzain (T. cruzi) inhibition with detergent | P25779 | hit rate 0.43% among 200,000 | Potency, µM, for inactives: max response, negative = inhibition, hits mostly inhibitors | AID 1478 | purified cruzain, Z-FR-AMC fluorescence, 0.01% Triton;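 also: plate controls were neutral wells for no effect and buffer without enzyme for full effect; nearly all actives have a fitted effect of over 40% in size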
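15 min RT preincubation of 1.5 nM cruzain with compound, then 2 uM Z-FR-AMC added; kinetic AMC fluorescence, 60 s delta. Triton X-100 0.01%, pH 5.5.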
Numbers without * were called inactive; ? = inconclusive. Only some compounds are listed: those with a hit (about 2.6% of all), similar ones and a draw of the others. Calls follow the shape of the dose curve; as a rule, active = well fitted curve in the direction sought with a large enough effect; inconclusive = small, poorly fitted or top-dose-only effect, or another doubt; inactive = no such curve, though single readings can be large; an effect the other way counts as inactive or inconclusive. Potency is read from the fitted curve at half-maximal effect.

SMILES | Cruzain noTriton | Cruzain Triton
O=c1cc(CSc2ccccc2)[nH]c(=S)[nH]1 | -2.8% | 2.6%
Cc1ccc(C(=O)NN2C(=O)/C(=C/c3cn(C)c4ccccc34)SC2=S)cc1 | 10µM* | 0.6%
Cc1cc(NC(=O)CCC(=O)N(c2ccccc2)C(C(=O)NCC2CCCO2)c2cccnc2)no1 (stereo not given) | 3.6% | 2.0%
O=C(c1ccccc1)c1cccn1CC(=O)N1CCCCCC1 | 9.6% | -1.7%
CCO/C=C1\C(=O)N(CC)c2ccccc21 | -4.7% | -1.7%
COc1ccc(-c2noc(CCC(=O)NC3CCN(Cc4ccccc4)CC3)n2)cc1 | -14.5% | -8.0%
Cc1nn(-c2ccccc2)c(N2CCCC2)c1/C=N/NC(=S)Nc1cc(C(F)(F)F)ccc1Cl | 10µM* | -3.9%
O=C(NCc1ccco1)c1ccc(Cn2c(=O)c3sccc3n(Cc3cccc(F)c3)c2=O)cc1 | 25.1µM* | 5.4%
COc1cccc(NC(=O)C(=O)N/N=C/c2cc(C)n(-c3ccc(Cl)c(Cl)c3)c2C)c1 | 15.8µM* | -0.2%
CC(C)Cn1c(=O)[nH]c2ccccc21 | 3.9% | 0.9%
CCOc1ccccc1CNC(=O)CCc1c(C)nn(-c2ccc(N3CCCCC3)nn2)c1C | -5.5% | -5.8%
CCCc1cc(=O)[nH]c(SCC(=O)Nc2nonc2N)n1 | -1.2% | 1.3%
Clc1ccc(-c2csc3ncnc(N4CCc5ccccc5C4)c23)cc1 | ? | -2.7%
COc1ccc(/C=N/n2c(N)c(S(=O)(=O)c3cccs3)c3nc4ccccc4nc32)cc1OC | 2.3% | -3.3%
CNC(=O)c1[nH]cnc1C(=O)Nc1ccccc1C | -5.8% | 1.5%
Cc1ccc2nc(SCC(=O)NCc3ccco3)c(C#N)cc2c1 | 25.1µM* | 2.5%
COc1cccc(/C=N/NC(=O)c2ccc(CN3c4cccc5cccc(c45)S3(=O)=O)cc2)c1 | 20µM* | -5.9%
CCN(CC)c1ccc(C2Nc3cccc4cccc(c34)N2)c(O)c1 | 12.6µM* | -8.9%
COc1ccc(NC(=O)/C=C/c2cc(Br)ccc2OC)cc1 | -2.3% | -4.7%
CC1Cc2ccccc2N1C(=O)CSc1nnc(-c2ccccc2)c(-c2ccccc2)n1 (stereo not given) | 15.8µM* | -0.8%
Fc1ccc(NC(=S)N/N=C/c2ccc(F)c(F)c2)c(F)c1 | ? | 4.4%
COc1cc(N)c(Cl)cc1C(=O)N[C@H]1CCN(CCCOc2ccc(F)cc2)C[C@@H]1OC | 29.3% | -3.4%
CCOC(=O)c1ccccc1NC(=O)c1c(O)c2ccccc2n(CC)c1=O | ? | -6.0%
Cc1ccc2nc(-c3cc(N)cc(N)c3)oc2c1 | ? | -1.5%
CC1CCCN(CC(=O)N2CCCc3ccccc32)C1 (stereo not given) | -3.7% | 0.7%
SMILES | Cruzain noTriton | Cruzain Triton
COc1ccc(S(=O)(=O)N2CCN(c3ccccc3)CC2)cc1-c1noc(C)n1 | -10.1% | -0.3%
CCOC(=O)c1c(NC(=O)C2CCCN(S(=O)(=O)c3ccc(C)cc3)C2)sc2c1CCCC2 (stereo not given) | 15.8µM* | 0.3%
COc1cc2c(cc1NC(=O)Nc1cccc(C)c1)oc1ccccc12 | ? | 17.5%
O=C(/C=C/c1ccc(Cl)c([N+](=O)[O-])c1)Nc1ccc(N2CCCC2)cc1 | 15.8µM* | -27.3%
COc1ccc(/C=C/C(=O)Nc2sc(Cc3ccccc3)c(C)c2C(N)=O)cc1 | 15.8µM* | -11.4%
Nc1cc(C(=O)O)ccc1Nc1ccccc1 | -4.5% | -1.1%
CCOc1cccc2cc(C(=O)N3CCc4ccccc43)c(=O)oc12 | 15.8µM* | 2.5%
O=C(NCc1ccc2[nH]c3c(c2c1)CCCC3)c1ccc(S(=O)(=O)N2CCCCC2)cc1 | ? | -3.4%
O=C(Nc1nc2c(s1)CCCC2)c1cc(-c2ccc3c(c2)OCO3)nc2ccccc12 | 5.01µM* | -3.6%
Cc1cccc(OCc2ccc(-c3nc(C#N)c(N4CCC(C(N)=O)CC4)o3)o2)c1 | ? | -5.0%
CCCOc1ccc(-c2nc(C#N)c(N3CCN(C)CC3)o2)cc1 | -9.5% | 1.3%
Cc1ccc(-c2[nH]nc(N)c2N=Nc2cccc(Cl)c2C)cc1 | ? | -2.6%
CC(C)C(=O)Nc1ccc(N2CCCC2)cc1 | -7.9% | -6.5%
Cc1cc(C)cc(OCC(=O)Nc2cccc(-c3nc4ccccc4[nH]3)c2)c1 | -21.2% | -4.5%
COc1ccc(OC)c(NC(=O)c2ccc3c(=O)n(CCc4ccccc4)c(=S)[nH]c3c2)c1 | 10µM* | 0.8%
Cc1ccccc1NC(=O)CCC(=O)OCC(=O)c1ccc(-c2ccccc2)cc1 | 12.6µM* | 2.8%
COc1cc(C)nc(N2CCC(C(=O)NC3CCCCC3)CC2)n1 | 11.5% | 8.8%
COc1ccc(OCCCN2CCCC(C)C2)cc1 (stereo not given) | 5.5% | -1.8%
Cc1ccc(NC(=O)Cn2c(=O)n(Cc3ccc(C(=O)NCc4ccc5c(c4)OCO5)cc3)c(=O)c3ccccc32)cc1 | ? | -3.9%
C=C(C)CN=C1NN=C(c2cc(C)n(-c3ccc(C)cc3)c2C)CS1 | 7.94µM* | -5.8%
O=C1C2C3C=CC(CC3)C2C(=O)N1c1ccc2c(c1)OCO2 (stereo not given) | -3.1% | 0.6%
CCOC(=O)c1ccc(NC(=O)Nc2ccc3c(c2)OCCO3)cc1 | 0.5% | -11.7%
COc1cccc(NC(=O)Cn2c(=O)n(Cc3ccc(C(=O)NCc4ccc5c(c4)OCO5)cc3)c(=O)c3ccccc32)c1 | 12.6µM* | -2.0%
C/C(=N\NC(=O)Cn1c(-c2ccccn2)nc2ccccc21)c1ccccc1 | -8.3% | -7.6%
Cc1cccc(C(=O)Nc2ccccc2C(=O)OCC(=O)Nc2ccc(C#N)cc2)c1 | 31.6µM* | -5.2%
SMILES | Cruzain noTriton | Cruzain Triton
Cn1c(=O)c(C(=O)COC(=O)c2cc(C(F)(F)F)nc3ccccc23)c(N)n(Cc2ccccc2)c1=O | -11.9% | -4.3%
O=C1CSC(c2cn(-c3ccccc3)nc2-c2ccc3c(c2)OCCO3)N1CCN1CCOCC1 (stereo not given) | ? | -0.6%
CCOc1cc(-c2ccc(N)c(OCC)c2)ccc1N | 25.1µM* | -7.8%
CN1/C(=C/C=C(/C#N)C(N)=O)C(C)(C)c2ccccc21 | -27.1% | -11.8%
OC[C@@H]1[C@@H](c2ccc(Cl)cc2)C(c2ccccc2)=NN1c1ccccc1 | -18.3% | 0.3%
Cc1cc(C)cc(Nc2nc3c(S(=O)(=O)c4ccccc4)nnn3c3ccccc23)c1 | ? | -5.9%
COc1ccc(Cl)cc1NC(=O)c1cn(C2CCCCC2)c(=O)c2c1c1ccccc1n2C | 10µM* | -1.2%
COc1ccc(-c2nn(-c3ccccc3)cc2/C=N/NC(=O)c2cccc(S(=O)(=O)Nc3ccccc3Cl)c2)cc1 | 7.94µM* | -5.5%
CSc1nnc(NC(=O)Cc2coc3cc(C)ccc23)s1 | ? | -3.4%
COc1ccc2sc(N(Cc3cccnc3)C(=O)c3ccco3)nc2c1 | 25.0% | -9.6%
COc1ccc(/C=c2\sc3nc(-c4ccccc4)c(-c4ccccc4)n3c2=O)cc1OC | ? | -19.0%
CCOc1ccc(NC(=O)c2c(Nc3ccc(OC)cc3OC)sc(C(=O)c3ccc(Cl)cc3)c2N)cc1 | ? | 0.5%
O=C(NC(=S)Nc1nc2ccccc2s1)c1cccs1 | -26.0% | -8.9%
COc1cc(CNc2cc(C)ccc2C)cc(OC)c1OC | -0.8% | -3.9%
COCCNc1oc(-c2ccc(OC)cc2)nc1C#N | -2.0% | -10.5%
NC(=S)N/N=C/c1ccccc1OCc1cccc(Cl)c1 | ? | -23.6%
COc1ccc2[nH]c(=O)c(CN(Cc3cccs3)C(=S)Nc3cccc(C)c3)cc2c1 | ? | -3.0%
O=C1OC(/C=C/c2ccc(Cl)cc2Cl)=NC/1=C\c1cccs1 | 25.1µM* | ?
Cc1ccccc1OCC(=O)NCCc1nc2ccccc2[nH]1 | 3.16µM* | 5.01µM*
Cc1csc(NC(=O)CSc2nnc(C)s2)n1 | -11.4% | -0.2%
CCCC(=O)N1CCc2cc(OC)c(OC)cc2C1COc1ccc(C(=O)OC)cc1 (stereo not given) | ? | 7.5%
